Source: PubChem (Buhrlage Lab, Dana-Farber Cancer Institute and Novartis Institutes for BioMedical Research (Cambridge, Mass))
Compounds with a hit are over-represented: about 11% of the library has one in this group of screens.
USP17 inh – inhibitors of human USP17 deubiquitinase | purified USP17, Ub-rhodamine cleavage fluorescence, 3 h | inhibition, % at 50 µM | 6.5% of 47,000 active | Ubiquitin carboxyl-terminal hydrolase 17-like protein 5 (Homo sapiens), A8MUK1
USP30 inh – inhibitors of human USP30 deubiquitinase; Ubiquitin carboxyl-terminal hydrolase 30 (Homo sapiens), Q70CQ3; purified USP30, Ub-rhodamine cleavage fluorescence; inhibition, % at 25 µM; 5.3% of 47,000 active; AID 1645860, 2021
USP28 inh – inhibitors of human USP28 deubiquitinase; Ubiquitin carboxyl-terminal hydrolase 28 (Homo sapiens), Q96RU2; purified USP28, Ub-rhodamine cleavage fluorescence, 30 min; inhibition, % at 25 µM; 3% of 47,000 active
Target sequence (Q96RU2 whole entry, looked up): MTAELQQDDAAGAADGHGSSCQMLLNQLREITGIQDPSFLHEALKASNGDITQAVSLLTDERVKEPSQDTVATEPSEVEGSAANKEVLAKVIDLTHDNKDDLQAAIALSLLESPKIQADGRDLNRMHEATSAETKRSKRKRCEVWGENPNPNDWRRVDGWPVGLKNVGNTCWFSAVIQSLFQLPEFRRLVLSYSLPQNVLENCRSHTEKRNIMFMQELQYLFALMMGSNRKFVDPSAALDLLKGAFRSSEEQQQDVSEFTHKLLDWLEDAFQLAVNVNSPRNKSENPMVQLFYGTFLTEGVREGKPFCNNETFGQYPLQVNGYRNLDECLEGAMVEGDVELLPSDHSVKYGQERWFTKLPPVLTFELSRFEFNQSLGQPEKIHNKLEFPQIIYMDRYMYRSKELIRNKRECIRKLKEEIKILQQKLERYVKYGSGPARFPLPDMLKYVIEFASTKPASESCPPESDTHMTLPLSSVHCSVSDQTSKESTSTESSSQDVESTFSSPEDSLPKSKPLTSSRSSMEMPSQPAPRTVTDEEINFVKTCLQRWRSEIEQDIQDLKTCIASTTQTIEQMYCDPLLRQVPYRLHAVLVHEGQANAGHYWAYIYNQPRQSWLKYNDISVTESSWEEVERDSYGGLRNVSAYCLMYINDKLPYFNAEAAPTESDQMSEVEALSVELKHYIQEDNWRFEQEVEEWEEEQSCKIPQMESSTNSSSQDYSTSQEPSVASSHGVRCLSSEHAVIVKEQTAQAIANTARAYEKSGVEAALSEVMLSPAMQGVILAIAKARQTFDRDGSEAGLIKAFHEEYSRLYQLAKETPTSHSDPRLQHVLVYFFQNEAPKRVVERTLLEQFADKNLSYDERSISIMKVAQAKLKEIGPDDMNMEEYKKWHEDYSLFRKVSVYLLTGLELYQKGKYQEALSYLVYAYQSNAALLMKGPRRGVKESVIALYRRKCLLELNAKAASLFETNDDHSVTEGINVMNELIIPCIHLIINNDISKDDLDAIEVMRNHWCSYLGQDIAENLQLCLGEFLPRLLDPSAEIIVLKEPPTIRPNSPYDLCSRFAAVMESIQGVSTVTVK
OTUD3 block – inhibitors of human OTUD3 deubiquitinase | OTU domain-containing protein 3 (Homo sapiens), Q5T2D3 | purified OTUD3, Ub-rhodamine fluorescence, 2 h | inhibition, % at 25 µM | 0.7% of 47,000 active | AID 1645858, 2021
Active calls of the source: *; i = inactive; . = not tested or not shown. No stated cut-off is given here; in the data, active means inhibition above about 30%; inactive means the rest.

SMILES | USP17 inh | USP30 inh | USP28 inh | OTUD3 block
c1ccc(-n2nnnc2Oc2ccc3oc4c(c3c2)CCCC4)cc1 | 13 | . | . | 5
Clc1cc(-c2nc(-c3cccc(-c4ccn[nH]4)c3)no2)ccn1 | 41* | 5 | 1 | -2
Cc1nccnc1CCC1COCCN1C(=O)c1ccc2n[nH]nc2c1 (stereo not drawn) | 5 | 31* | 7 | 7
c1ccc2c(c1)CCN(c1ncnc3c1[nH]c1ccccc13)C2 | 0 | -6 | 7 | -11
N#Cc1c(-c2ccccc2)cc(N2CCN(C3CCCCC3)CC2)n2c1nc1ccccc12 | -26 | -71 | -25 | -21
CNC(=O)[C@@]12CCC3(CCN(C(=O)Cc4ccccc4)CC3)[C@@H]1CN(C)C2 | 11 | 30 | 7 | 14
CC1Oc2ccccc2C(=O)N(Cc2ccc(F)cc2)C1=O (stereo not drawn) | 10 | 9 | 18 | 6
Cn1cc(CN2CC[C@H]3C[C@H](C(=O)Nc4cccnc4)O[C@@H]3C2)cn1 | . | 37* | 10 | 11
CNc1ccc(-c2noc([C@@H]3CCCN3C3CCOCC3)n2)cn1 | -51 | -9 | 7 | 6
Cc1c(Cl)cccc1S(=O)(=O)N1CCC2(CC1)CC2c1nc(-c2cccnc2)no1 (stereo not drawn) | 15 | 35* | 7 | 7
Cc1ccccc1NC(=O)Cn1cnc(-c2noc(-c3ccncc3)n2)c1 | -2 | 4 | -11 | 5
Cc1ccc(N2CC(C(=O)NCCc3ccc(Cl)cc3)CC2=O)cc1 (stereo not drawn) | 41* | 4 | -5 | -7
Cc1cccc(NC(=O)CSCC(=O)Nc2cccc3ccccc23)c1 | 24 | -1 | -4 | -5
CN(C)CC(=O)N1CCc2nc3ccccc3n2CC1 | 2 | 0 | 1 | 3
O=S(=O)(c1cc(F)cc(F)c1)N1C[C@@H]2c3nccn3-c3ccccc3[C@@H]2C1 | 29 | 21 | 20 | 11
Cc1noc(-c2cccn(CCOc3ccccc3)c2=O)n1 | 3 | 8 | 22 | 0
COc1cc(OC)cc(-n2c(=O)c3ccccc3n(CC(=O)NCCC3=CCCCC3)c2=O)c1 | 29 | 22 | -19 | 11
COc1ccc2nc(SCC(=O)Nc3ccc(NC(C)=O)cc3)n(S(=O)(=O)c3ccc(Cl)cc3)c2c1 | -14 | -5 | -3 | -13
Clc1ccc2c(NCc3cccs3)ncnc2c1 | 12 | 22 | 34* | 17
Cc1ccc(Cn2nnc3c(=O)[nH]c(C4CCN(C(=O)c5cccc(F)c5)CC4)nc32)cc1 | -12 | -15 | -20 | -10
O=C(Cc1ccccc1)Nc1nc(-c2ccccc2)ns1 | 3 | 37* | 21 | 13
O=C(c1ccco1)C1C2C(=O)N(c3cccc(C(F)(F)F)c3)C(=O)C2C2c3ccccc3C=CN12 (stereo not drawn) | -128 | i | -193 | -156
O=C(Cn1c(=O)n(Cc2ccccc2)c(=O)c2nscc21)NCc1ccco1 | 42* | -23 | 14 | 3
Cn1cc2nc(SCC(=O)NCc3ccccc3Cl)n(CC3CC3)c(=O)c2n1 | 30 | 32* | 14 | 0
O=[N+]([O-])c1ccccc1C(c1c[nH]c2ccccc12)c1c[nH]c2ccccc12 | 54* | -40 | 10 | -3
SMILES | USP17 inh | USP30 inh | USP28 inh | OTUD3 block
O=C(C1CCN(S(=O)(=O)c2cc(F)ccc2F)CC1)N1CCc2sccc2C1 | 33* | -1 | 7 | -2
COC(=O)C12Oc3cc4c(c(O)c3C(O)=C1C(=O)CCC2O)C1C=CC2(C4)C(=O)c3cc(C)cc(O)c3C(O)=C2C1=O (stereo not drawn) | 48* | -63 | 30 | 18
Cc1nc(-c2ccc3c(c2)nnn3CCN2CCOCC2)no1 | 6 | 20 | 16 | 41*
Cc1cc(C)n(-c2ccnc(N3CCC(C(=O)N4CCN(c5ccccn5)CC4)CC3)n2)n1 | -4 | 5 | 30* | 4
Cc1cc(C)cc(NC(=O)CN2C(=O)CC(c3ccccc3)Sc3ccccc32)c1 (stereo not drawn) | 27 | 57* | 33* | 21
Cc1ccc(CNS(=O)(=O)c2cc3[nH]c4c(c3cc2C)C(=O)CCC4)cc1 | -22 | -29 | 44* | -12
CCN(c1ccccc1)S(=O)(=O)c1cc2[nH]c3c(c2cc1C)C(=O)CC(C)(C)C3 | 33* | 18 | 6 | 3
COC(=O)c1ccc(N2CCN(C(=O)c3ccccc3)CC2)c(NC(=O)/C=C/c2ccc(C(C)C)cc2)c1 | -16 | -14 | -14 | -6
Cc1snc(SCc2nc(COc3ccc(Cl)cc3Cl)n[nH]2)c1C#N | 15 | 40* | 40* | 26
O=C(Cn1cnc2c(cnn2-c2cccc(Cl)c2)c1=O)N1CCCC1 | -23 | -46 | -23 | -9
CC(CCc1ccccc1)NC(=O)CSc1ncnc2nc[nH]c12 (stereo not drawn) | 0 | . | . | 2
CC(NC(=O)C1CCN(S(C)(=O)=O)c2ccccc2O1)c1ccccc1 (stereo not drawn) | 12 | 33* | 10 | 6
O=C(/C=C/c1ccco1)N1CCN(c2nc(-c3ccccc3)no2)CC1 | 23 | -221 | -41 | -37
Cc1ccc(-c2nnc(NC(=O)c3ccco3)o2)cc1C | -6 | 15 | 49* | 1
CC(C)C1Nc2ccc(C(=O)NCc3ccccc3)cc2NC1=O (stereo not drawn) | 36* | -7 | 0 | 7
CSC1=N/C(=C/c2ccccc2)C(=O)N1c1ccc(F)c(Cl)c1 | 25 | 33* | 14 | 22
Cc1ncncc1C(=O)N1CCCC(C)(c2ncc(Cc3cccc(F)c3)o2)C1 (stereo not drawn) | 8 | 17 | 3 | 82*
Cc1ccc2c(c1)-c1c(c(C(=O)N(C)c3ccccc3F)nn1C)CS2 | 18 | 21 | 13 | 11
Cc1ccccc1-n1ncc2c(=O)n(CC(=O)Nc3ccc4c(c3)OCCO4)cnc21 | 30* | 10 | 16 | 12
Cn1cc(-c2noc(-c3cccc(NC(=O)c4ccco4)c3)n2)ccc1=O | -16 | -153 | -45 | -30
Cc1ccccc1CNC(=O)CCn1cnc2c(-c3ccccc3)noc2c1=O | -9 | 43* | 6 | 20
COCC(C)Nc1ncc(-c2cnccn2)c(-c2ccc(C)s2)n1 (stereo not drawn) | 63* | 25 | 12 | 3
Cc1cc(NC(=O)c2[nH]nc3c2CCc2ccccc2-3)no1 | 64* | -31 | 12 | -10
O=C(NC1CCN(c2cc(-c3ccccc3)[nH]n2)CC1)c1ccccn1 | -25 | -20 | -29 | -12
CCc1cc2c3c([nH]c2cc1S(=O)(=O)NCc1ccccc1)CCCC3=O | -17 | -31 | 11 | -9
